Screens as filed in PubChem BioAssay.
This is a sample that favours compounds with a hit; in the whole collection about 2.2% have one here.
EBNA-1 inhibitor: EBNA-1 DNA-binding inhibitors, primary screen, biochemical, fluorescence polarization | inhibition, % at 14.8 µM | 300,000 tested, 0.34% active | AID 1950, 2009; in the data active means inhibition above about 28%
NALP1 inh: NALP1 inflammasome inhibitors in reconstituted yeast, colorimetric, S. cerevisiae, triplicate retest; S. cerevisiae NALP1/ASC/caspase-1 growth, X-gal OD620, 72 h; 280,000 tested, 0.61% active; AID 2071, 2009; inhibition, % at 10 µM; in the data active means inhibition mostly above about 24%, no sharp cut-off; inactive means mostly below about 32%
NALP3 yeast inh: NALP3 inflammasome inhibitors in reconstituted yeast, primary screen, luminescence, uHTS. Yeast reconstituted NLRP3/ASC/caspase-1, beta-gal luminescence, 24 h. inhibition, % at 10 µM. 330,000 tested, 0.39% active;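 active means inhibition of 50% or more; inactive means inhibition below 50%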;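 further: plate controls were induced DMSO wells for no effect and uninduced yeast grown without galactose for full effect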
dFosB act-1: activators of delta FosB homodimer, primary screen, biochemical, fluorescence polarization, TAMRA-CDK5 oligo, single point; 340,000 tested, 0.99% active; purified delta FosB; percent of positive-control signal above neutral wells; Protein FosB (Mus musculus), P13346; activation, % at 25 µM;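 active means mean activation above about 17%, with every replicate also reaching it, limit read from the data, passing the limit was not always enough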
Target sequence (P13346 whole entry, looked up): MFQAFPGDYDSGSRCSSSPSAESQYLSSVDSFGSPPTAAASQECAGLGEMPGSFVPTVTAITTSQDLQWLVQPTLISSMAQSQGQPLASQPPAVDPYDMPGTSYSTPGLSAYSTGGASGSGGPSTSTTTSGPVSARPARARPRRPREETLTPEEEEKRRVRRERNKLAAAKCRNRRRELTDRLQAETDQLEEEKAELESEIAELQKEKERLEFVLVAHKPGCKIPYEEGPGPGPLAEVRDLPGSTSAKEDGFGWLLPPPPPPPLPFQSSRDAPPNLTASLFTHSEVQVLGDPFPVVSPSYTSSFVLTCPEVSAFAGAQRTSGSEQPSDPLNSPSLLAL
ZTA counter: blocks Epstein-Barr virus ZTA, an EBNA-1 counter-screen | inhibition, % at 11 µM | 320,000 tested, 0.15% active | ZTA-DNA binding, fluorescence polarization | AID 2234; in the data active means inhibition above about 33%
Target sequence (P03206 whole entry, looked up): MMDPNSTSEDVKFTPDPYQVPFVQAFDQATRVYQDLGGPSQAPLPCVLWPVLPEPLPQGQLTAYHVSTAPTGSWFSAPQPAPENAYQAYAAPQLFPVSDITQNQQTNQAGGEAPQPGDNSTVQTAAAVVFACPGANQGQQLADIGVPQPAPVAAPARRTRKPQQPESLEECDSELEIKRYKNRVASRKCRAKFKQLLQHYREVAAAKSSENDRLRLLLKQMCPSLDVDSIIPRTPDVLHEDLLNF
PolyA inh: polyadenylation inhibitors in yeast reporter cells, primary screen, luminescence, S. cerevisiae | S. cerevisiae SKY197-pL101 polyadenylation reporter, beta-gal luminescence; efflux-impaired pdr1/pdr3 knockout yeast; score 100 = 6 SD above DMSO | activity score, % at 12 µM | 300,000 tested, 0.02% active;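 active means lowest replicate activity score at least 50, where 100 means six control SD above control mean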;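 further: yeast exposed to compound for 9 h at 30 °C; higher score means more reporter readthrough which indicates perturbed polyadenylation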
dFosB act-2: activators of mouse delta FosB DNA binding, confirmation, biochemical, fluorescence polarization, TAMRA-CDK5 oligo, cherry-picked samples | shares compounds with dFosB act-1 | purified delta FosB; normalised: neutral wells 0, positive control 100 | activation, % at 24.9 µM | 2,400 tested, under 10 active | AID 588690, 2011;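 active means highest replicate activation at or above 34% and every replicate reaching that threshold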;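 further: higher polarization means more probe DNA bound by delta FosB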
* = called active by the depositor; ? = inconclusive; . = no result shown; ! = not confirmed by another sample.

SMILES	EBNA-1 inhibitor	NALP1 inh	NALP3 yeast inh	dFosB act-1	ZTA counter	PolyA inh	dFosB act-2
COc1ccccc1CNC(=O)/C=C/c1cc2c(cc1Br)OCO2	-1	21	14	45*	11	1	-3
CCCCOc1ccc(C(=O)NCC(=O)NNC(=O)c2ccco2)cc1	.	.	3	-6	.	.	.
CCN(CC)CCN(C(=O)c1ccc2c(c1)CCCC2)c1nc2ccc(OC)cc2s1	-6	28	25	23*	-14	-10	1
CN1CCN(c2ccc(-c3cccc(NC(=O)COc4ccc(Cl)cc4)c3)nn2)CC1	2	.	9	-9	12	1	.
CCOc1cccc(-c2cc(C(=O)N/N=C/c3ccc(OC)c(CN4CCOCC4)c3)c3ccccc3n2)c1	-3	35	2	39*	11	6	3
C=CCn1c(=N)n(CC(=O)c2cccc([N+](=O)[O-])c2)c2ccccc21	6	19	20	6	2	-28	.
NC(=S)N/N=C/c1coc2cc(Br)ccc2c1=O	7	0	5	24*	-4	1	0
CCc1ccc(C(=O)NNc2ccc(F)cc2)cc1	5	-1	16	-5	-2	-10	.
CCn1c(-c2cc(-c3ccc(C)cc3)nc3ccccc23)n[nH]c1=S	-6	5	40	-14	8	-7	.
O=C(COC(=O)/C=C/c1cccc(Cl)c1Cl)Nc1ccc2[nH]c(=O)[nH]c2c1	.	.	4	35*	3	.	3
N#Cc1ccccc1S(=O)(=O)N1CCN(C(=O)c2cn(-c3ccccc3)nc2-c2cccnc2)CC1	.	.	6	-10	-1	.	.
C[C@@H]1[C@H](O)C[C@@]23COC(=O)C2=CCCC3[C@@]1(C)CCC1COC(=O)C1 (some centres not stated)	-7	.	5	-5	-16	.	.
CCCN(CCC)CCCNC(=S)Nc1ccc2nc(N3CCCC3)cc(C)c2c1	4	20	17	36*	-11	3	?
CN1CCN(Cc2nc3ccccc3c(=O)n2Cc2nc(-c3ccc4ccccc4c3)cs2)CC1	4	16	.	27*!	12	-9	3
Cc1ccccc1OCc1nnc(SCC(=O)O)n1-c1cccc(Cl)c1	6	-5	5	-1	-3	9	.
CCCc1cc(=O)[nH]c(SCC(=O)Nc2cccc3ccccc23)n1	-8	-2	-4	22*	9	7	2
OCCNc1nc(Nc2ccc(O)cc2)nc2ccccc12	-11	.	25	19*	-7	0	3
O=C(N[C@@H](Cc1ccccc1)c1nc2ccccc2[nH]1)c1cc([N+](=O)[O-])ccc1Cl	-5	25	4	-5	-15	18	.
Cc1cc(N2O[C@H]3C=C[C@@H]2C3)no1	.	.	.	-4	.	.	.
CCOC(=O)c1sc(NC(=O)Nc2ccc(Cl)cc2)cc1C	-1	36	23	24*	-28	-18	0
O=C(Nc1ccc(Cl)c(Cl)c1)c1ccc(Cl)c(Cl)c1	2	14	22	33*	10	-16	2
COc1ccc(-c2cc3c(=O)n(CC(=O)Nc4ccc(Cl)cc4)ncn3n2)cc1	3	-17	9	31*	10	6	2
Cc1ccc(NC(=O)C2CC(=O)Nc3nc4ccccc4n32)c(C)c1 (configuration not stated)	26	.	-4	47*	9	3	6
COc1ccc(C(=O)CN2C3=NCCCN3c3ccccc32)cc1OC	8	22	9	-9	-4	-6	.
O=C(NCCNC(=O)c1ccc(-c2ccc(Cl)c(Cl)c2)o1)c1cnccn1	-7	27	-2	-29	7	4	.
SMILES	EBNA-1 inhibitor	NALP1 inh	NALP3 yeast inh	dFosB act-1	ZTA counter	PolyA inh	dFosB act-2
C#CCOCCOCCOCCNc1nc(N2CCN(C(=O)[C@H](Cc3ccc(O)cc3)n3cc([C@@H](N)C(C)CC)nn3)CC2)nc(N2CCN(C(=O)[C@H](Cc3cc4ccccc4[nH]3)n3cc([C@@H](N)C(C)CC)nn3)CC2)n1 (some centres not stated)	2	4	9	40*	1	6	-7
COc1ccccc1NS(=O)(=O)c1cccc(C(=O)N/N=C/c2ccc(NC(C)=O)cc2)c1	-4	-14	-13	29*	10	18	-1
O=C(Nc1ccc(Oc2ncnc3cc(Cl)ccc23)nc1)Nc1cccc(C(F)(F)F)c1	-2	.	8	40*	2	0	-4
O=C(CNC(=O)c1cccs1)Nc1ccncc1	9	.	-3	-7	-3	11	.
COc1cccc(CN2CC(C(=O)N(C)CC3CCOCC3)CCC2=O)c1 (configuration not stated)	-3	19	16	-1	-2	-23	.
CC1=NOC(=O)/C1=C\c1ccc(-c2cccc(Cl)c2)o1	0	8	4	-14	3	3	.
Cc1cccc(NS(=O)(=O)c2cccc(C(=O)NCCCN3CCOCC3)c2)c1	10	.	-2	-3	11	22	.
Cc1nc2ccccn2c1C(=O)CSc1ccc(Cl)cc1Cl	-6	1	12	50*	-5	-43	1
COc1ccc2cc3[n+](cc2c1OC)CCc1cc2c(cc1-3)OCO2	4	12	24	36*!	1	7	2
Cc1ccc(C)c(C(=O)C(C)OC(=O)CN2C(=O)NC3(CC(C)CC(C)(C)C3)C2=O)c1 (configuration not stated)	2	0	16	-20	-3	12	.
Cc1c(C(=O)Nc2ccc(S(N)(=O)=O)cc2)oc2ccc(Cl)cc12	-16	2	16	27*	0	-7	2
CCc1cc2ccccc2nc1SCC(=O)Nc1cc(C)on1	11	7	11	-5	12	4	.
O=C(Cc1ccccc1)Nc1ccc2oc(-c3cccnc3)nc2c1	-15	15	9	22*	-1	4	1
COc1cn(-c2ccccc2)nc1C(=O)Nc1ccc(C)cc1Cl	-1	-1	31	-18	-3	-18	.
COc1ccc(S(=O)(=O)N2CCCC(C(=O)NCc3ccccc3)C2)cc1 (configuration not stated)	-15	4	8	-4	-10	9	.
